Test results published in PubChem BioAssay (NCATS).
Results filed as inconclusive are left out. Unmarked numbers belong to inactive results. Activity calls are given as the source filed them. Calls follow the shape of the dose curve; as a rule, active = well fitted inhibition curve with a large enough effect; inconclusive = small, poorly fitted or top-dose-only effect; inactive = flat fitted curve, though single readings scatter.

Each compound was assayed on N140 (assay: qHTS profiling for inhibitors of Plasmodium falciparum proliferation (AID 504749; also: nearly all actives have a fitted effect of over 60% in size;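 as to activity, negative = inhibition: 0% = DMSO vehicle and full inhibition = artemisinin control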)). Conditions: P. falciparum in erythrocytes, SYBR Green DNA, 72 h; series mostly up to 28.7 µM; activity, negative = inhibition: at the top concentration.
Summary of the method: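 P. falciparum-infected erythrocytes (0.3% parasitemia, 2.5% hematocrit final) were exposed to compounds for 72 h at 37 C in 5% CO2, then lysed with SYBR Green buffer overnight at room temperature; parasite DNA fluorescence was normalized to artemisinin and DMSO controls.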
Potency is read from the fitted curve at half-maximal effect.

Structure (SMILES) | activity, negative = inhibition [%] | Potency
CC1(Cn2ccnn2)[C@H](C(=O)O)N2C(=O)C[C@H]2S1(=O)=O (stereo partly drawn) | 15.2 | –
CN(C)CC/C=C1\c2ccccc2COc2ccc(CC(=O)O)cc21 | 8.84 | –
CCCC(=O)O[C@]1(C(=O)COC(C)=O)CC[C@H]2C3C[C@H](F)C4=CC(=O)C=CC4(C)[C@@]3(F)[C@@H](O)CC21C (stereo partly drawn) | -20.3 | –
OCCN1CC(O)C(O)C(O)C1CO (stereo not drawn) | 5.32 | –
COc1cc2c(cc1O)CCN[C@@]21CS[C@H]2c3c(OC(C)=O)c(C)c4c(c3C(COC1=O)N1C2C2c3c(cc(C)c(OC)c3O)CC([C@@H]1O)N2C)OCO4 (stereo partly drawn) | – | 1 nM (active)
CC(CCC(=O)O)C1CCC2C3C(=O)C[C@@H]4CC(=O)CC[C@@]4(C)C3CC(=O)[C@]12C (stereo partly drawn) | -16.9 | –
C[n+]1c2cc(N)ccc2cc2ccc(N)cc21 | – | 631 nM (active)
O=C(OC[C@@H]1O[C@@](O)(COC(=O)c2cccnc2)[C@H](OC(=O)c2cccnc2)[C@H]1OC(=O)c1cccnc1)c1cccnc1 | -0.778 | –
O=[N+]([O-])O[C@H]1CO[C@H]2[C@@H]1OC[C@H]2O | 13.5 | –
COc1cccc(OC)c1C(=O)NC1C(=O)N2C1SC(C)(C)C2C(=O)O (stereo not drawn) | 8.66 | –
NC[C@@H]1O[C@H](OC2[C@@H](CO)O[C@@H](OC3[C@H](O)[C@H](N)C[C@H](N)[C@H]3OC3O[C@H](CO)[C@@H](O)[C@H](O)[C@@H]3N)[C@H]2O)C(N)[C@H](O)[C@@H]1O (stereo partly drawn) | 11 | –
Cc1ccc(S(=O)(=O)NC(=O)NC(C)Cc2ccccc2)cc1 (stereo not drawn) | 19.7 | –
OCCOC[C@H]1O[C@H](OCCO)[C@H](OCCO)[C@@H](OCCO)[C@@H]1OCCO (tested in a mixture with another compound) | 7.55 | –
C[S+](C)CC[C@H](N)C(=O)O | 10.4 | –
CC[C@@H]1/C=C(\C)C[C@H](C)C[C@H](OC)[C@H]2O[C@@](O)(C(=O)C(=O)N3CCCC[C@H]3C(=O)O[C@H](/C(C)=C/[C@@H]3CC[C@H](Cl)[C@H](OC)C3)[C@H](C)[C@@H](O)CC1=O)[C@H](C)C[C@@H]2OC | 13.3 | –
NC(=O)C1CC2(NC(=O)NC2=O)c2cc(F)ccc2O1 (stereo not drawn) | 3.32 | –
CN1[C@@H]2CC[C@@H]1CC(OC(=O)[C@H](CO)c1ccccc1)C2 (stereo partly drawn) | 4.31 | –

Structure (SMILES) | activity, negative = inhibition [%] | Potency
CC[C@@]1(O)C[C@H](O[C@H]2C[C@@H](N(C)C)[C@@H](O[C@H]3C[C@@H](O)[C@@H](O[C@H]4CCC(=O)[C@@H](C)O4)[C@@H](C)O3)[C@@H](C)O2)c2c(cc3c(c2O)C(=O)c2c(O)cccc2C3=O)[C@H]1C(=O)OC | – | 178 nM (active)
CCCCCCCCCCCC(=O)OCC(O)C1OCC(O)C1O (stereo not drawn) | 10.5 | –
C/C1=C2/[N-]C(C(CC(N)=O)[C@@]2(C)CCC(=O)NCC(C)OP(=O)([O-])O[C@H]2[C@@H](O)[C@@H](n3cnc4cc(C)c(C)cc43)O[C@@H]2CO)[C@]2(C)N=C(/C(C)=C3N=C(/C=C4N=C1C(CCC(N)=O)C\4(C)C)[C@@H](CCC(N)=O)[C@]\3(C)CC(N)=O)[C@@H](CCC(N)=O)[C@]2(C)CC(N)=O.CC(=O)O.[Co] (stereo partly drawn) | -0.0698 | –
CC1(C)OC[C@@H]2O[C@@]3(C(=O)O)OC(C)(C)O[C@@H]3[C@@H]2O1 | 13.6 | –
Cc1ccccc1N1C(=O)c2cc(N)ccc2N/C1=C\F | -17.1 | –
CCC(C(=O)O)C1OC(C(C)C(O)C(C)C(=O)C(CC)C2OC3(C=CC(O)C4(CCC(C)(C5CCC(O)(CC)C(C)O5)O4)O3)C(C)CC2C)C(C)CC1C (stereo not drawn) | – | 141 nM (active)
O=C1C(I)=CC(=C(c2cc(I)c(O)c(I)c2)c2ccccc2C(=O)O)C=C1I | 5.11 | –
NC(=O)NC(CCC(=O)O)C(=O)O (stereo not drawn) | 6.36 | –
COC1CC2CCC(C)[C@](O)(O2)C(=O)C(=O)N2CCCCC2C(=O)OC(C(C)CC2CCC(O)C(OC)C2)CC(=O)C(C)/C=C(/C)C(O)C(OC)C(=O)C(C)CC(C)C=CC=C/C=C\1C (stereo partly drawn) | – | 1260 nM (active)
CC(=O)OCC(=O)[C@@]1(O)CCC2C3C[C@H](C)C4=CC(=O)C=CC4(C)C3C(O)CC21C (stereo partly drawn) | 10.9 | –
CN[C@H](C)CCC=C(C)C | – | 112 nM (active)
CC1(C)C2CC[C@]1(C)[C@@H](O)C2 | 7.8 | –
OCC1O[C@H](Oc2ccc(O)cc2)C(O)C(O)C1O (stereo partly drawn) | 0.56 | –
Nc1nc(F)nc2c1ncn2[C@@H]1O[C@H](CO)[C@@H](O)[C@H]1O | 21.3 | –
CC1OC(OC2CCC3(C)C(CCC4C3CC(O)C3(C)C(C5=CC(=O)OC5)CCC43O)C2)CC(O)C1OC1CC(O)C(OC2CC(O)C(OC3OC(CO)C(O)C(O)C3O)C(C)O2)C(C)O1 (stereo not drawn) | 3.65 | –
CC1OC(OCC2OC(Oc3c(-c4ccc(OCCO)c(OCCO)c4)oc4cc(OCCO)cc(O)c4c3=O)C(O)C(O)C2O)[C@@H](O)C(O)C1O (stereo partly drawn) | -12.9 | –
